CYP2C19 inh: blockers of cytochrome P450 2C19 activity – biochemical, luminescence, ADME assay, primary screen; P33261; CYP2C19 Supersomes, luciferin-H EGE luminescence, 30 min; AID 778, 2007; hit rate 21% among 96,000; inhibition, % at 5 µM;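 active means CYP2C19 inhibition above a set limit at 5 µM in the primary screen, cut at about 50% in these data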;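 further: plate controls were negative control wells for no effect and 2.5 mM tranylcypromine positive control for full effect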
CYP2C19 act: human CYP2C19 activators, primary screen, biochemical, luminescence. Cytochrome P450 2C19 (Homo sapiens), P33261. recombinant CYP2C19, luciferin-H EGE luminescence; stronger effect = higher value; 0 = fully inhibited enzyme, 1 = untreated enzyme. activation factor at 5 µM. 96,000 tested, under 10 active;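 active means activation factor of at least 2 at 5 µM in the primary screen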;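 further: 0 = wells with 2.5 mM tranylcypromine and 1 = vehicle-only wells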
Measles CPE: compounds protecting cells from measles virus cytopathic effect, primary screen, measles RdRp inhibitor project, single point, MLSMR library, absorbance; Measles virus-infected cells, CPE protection; protection (pct of control), % at 4 µM; hit rate 1.5% among 140,000; in the data active means protection mostly above about 24%, no sharp cut-off; inactive means mostly below about 26%
CYP2C9 inh: blockers of cytochrome P450 2C9 activity – biochemical, luminescence, ADME assay, primary screen | P11712 | CYP2C9 Supersomes, luciferin-H conversion | inhibition, % at 5 µM | hit rate 20% among 96,000 | AID 777, 2007;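 active means blocking of liver enzyme CYP2C9 beyond about 50% at 5 µM, limit read from the data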
Target sequence (P11712 whole entry, looked up): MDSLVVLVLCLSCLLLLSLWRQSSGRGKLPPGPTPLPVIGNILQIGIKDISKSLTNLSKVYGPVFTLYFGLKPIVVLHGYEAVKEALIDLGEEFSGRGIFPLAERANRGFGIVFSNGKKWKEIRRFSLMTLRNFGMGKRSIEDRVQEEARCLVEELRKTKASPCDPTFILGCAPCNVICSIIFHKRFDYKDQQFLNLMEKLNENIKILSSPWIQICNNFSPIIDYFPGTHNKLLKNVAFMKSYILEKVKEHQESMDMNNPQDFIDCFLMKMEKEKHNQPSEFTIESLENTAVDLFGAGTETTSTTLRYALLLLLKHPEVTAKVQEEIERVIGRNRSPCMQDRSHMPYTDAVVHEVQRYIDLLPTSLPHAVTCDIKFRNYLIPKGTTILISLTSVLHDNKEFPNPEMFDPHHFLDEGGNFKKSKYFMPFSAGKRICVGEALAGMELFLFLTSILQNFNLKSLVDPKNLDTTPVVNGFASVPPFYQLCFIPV
CYP2C9 activ: human CYP2C9 activators, primary screen, biochemical, luminescence; recombinant CYP2C9, luciferin-H conversion; stronger effect = higher value; factor 1 = untreated enzyme, 0 = blocked; activation factor at 5 µM; Cytochrome P450 2C9 (Homo sapiens), P11712; hit rate 1.4% among 96,000;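 active means activation factor of 2 or more for CYP2C9 at a 5 µM dose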;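 further: 0 = sulfaphenazole-blocked wells and 1 = vehicle-only wells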
* = called active by the depositor; / = no result given. This is a sample that favours compounds with a hit; in the whole collection about 22% have one here.

SMILES	CYP2C19 inh	CYP2C19 act	Measles CPE	CYP2C9 inh	CYP2C9 activ
Cc1ccc(S(=O)(=O)N(CC(=O)N2CCC(C)CC2)c2cccc(C)c2)cc1	81.6*	0.2	13.6	86.5*	0.1
COc1ccc(S(=O)(=O)N2CCCC(C(=O)NCc3ccccn3)C2)cc1 (configuration not stated)	14.6	0.9	4.0	-138.5	2.4*
CCn1c(SCC(=O)NNC(=O)Cc2ccccc2)nnc1-c1ccccc1	1.0	1	22.5	-1.5	1
Cc1nc2nc(SCC(=O)N3CCOCC3)nn2c(C)c1Cc1c(F)cccc1Cl	17.7	0.8	2.0	53.3*	0.5
CCOc1ccc(S(=O)(=O)N2CCN(c3ccc(C)cc3C)CC2)cc1	53.7*	0.5	10.8	80.5*	0.2
O=C(CN(Cc1ccc(F)cc1)S(=O)(=O)c1ccccc1)N1CCCCC1	65.4*	0.3	5.9	45.4	0.5
CC1(C)Cc2c(c(N3CCCCC3)[nH]c(=S)c2C#N)CS1	4.1	1	3.1	37.9	0.6
O=C(O)CC(NC(=O)C(c1ccccc1)c1ccccc1)c1ccco1 (configuration not stated)	3.7	1	6.3	10.5	0.9
COCC(=O)Nc1ccccc1C(=O)Nc1ccc(OC)cc1	26.9	0.7	9.6	49.6	0.5
CN(C)c1ncc(C(=O)O)cn1	-5.1	1.1	22.9	-6.3	1.1
CCc1c(C(=O)Nc2ccncc2)csc1C	98.2*	0	10.2	84.2*	0.2
C=CCSc1nnc(-c2ccccc2N=Cc2c(C)[nH]n(-c3ccccc3)c2=O)c(=O)[nH]1	47.9	0.5	16.6	99.0*	0
CCC(C)C(=O)Nc1nc(C)c(-c2csc(Nc3ccccc3OC)n2)s1 (configuration not stated)	27.3	0.7	4.6	63.3*	0.4
Cc1occc1-c1nnc(SCC(=O)N2CCc3ccccc32)o1	74.3*	0.3	14.4	16.1	0.8
CC(C)c1nc(N2CCOCC2)c(C#N)c2c1CCCC2	80.3*	0.2	16.4	41.5	0.6
COc1ccc(OC)c(C(=O)COC(=O)c2ccc(C)o2)c1	92.6*	0.1	10.9	-87.3	1.9
O=C(Nc1ccc2nc[nH]c2c1)c1ccco1	1.6	1	52.7*	4.2	1
CC(C)c1nc(SCC(=O)NCc2ccccc2)n[nH]1	54.2*	0.5	20.3	-13.0	1.1
Cc1cc2c(cc1C)C(c1cccc([N+](=O)[O-])c1)CC(=O)N2 (configuration not stated)	/	/	12.9	/	/
CCOC(=O)c1ccc(CSc2nncn2N)o1	-5.0	1.1	24.7	-0.5	1
O=C(CN1C(=O)COc2ccccc21)c1cccc(Cl)c1	99.3*	0	12.4	92.8*	0.1
CC(CCc1ccco1)NC(=O)Nc1cccc(F)c1 (configuration not stated)	83.6*	0.2	4.5	83.0*	0.2
CC(C)CCn1nnnc1C(c1ccc(F)cc1)N1CCN(C(=O)c2ccco2)CC1 (configuration not stated)	63.0*	0.4	18.5	96.5*	0
O=C(O)C1CC=C(Cl)CC1C(=O)NCC1OCCc2ccccc21 (configuration not stated)	3.1	1	19.6	6.8	0.9
CCc1c(C)nc(SCCOc2ccc(OC)cc2)[nH]c1=O	66.0*	0.3	11.6	62.2*	0.4
SMILES	CYP2C19 inh	CYP2C19 act	Measles CPE	CYP2C9 inh	CYP2C9 activ
COc1ccc(C)cc1NC(=O)C(OC(=O)c1ccc(Cl)c(S(=O)(=O)N(C)c2ccccc2)c1)c1ccccc1 (configuration not stated)	/	/	6.1	/	/
COc1cccc(CC(C(=O)Nc2cc(C)ccc2C)c2nn[nH]n2)c1OC (configuration not stated)	7.0	0.9	1.4	-2.7	1
CCOC(=O)C1CCN(c2ncnc3c2[nH]c2cccc(OC)c23)CC1	60.8*	0.4	5.5	50.9*	0.5
CCCCNC(=O)CSc1nc2ccc(N3CCOCC3)cc2c(=O)n1CCc1ccccc1	/	/	6.1	/	/
Cc1ccc(C)c(NC(=S)NCc2ccc3c(c2)OCO3)c1	56.5*	0.4	4.7	6.7	0.9
COc1ccc(CCn2c(N)c(S(=O)(=O)c3cccs3)c3nc4ccccc4nc32)cc1OC	/	/	2.8	/	/
COc1ccc(CC(=O)Nc2ccc(C(=O)Nc3ccccc3C(=O)O)cc2)cc1OC	/	/	1.3	/	/
CC(C)Oc1cccc(C(=O)NC(=S)Nc2cccc(C(F)(F)F)c2)c1	-3.6	1	4.0	-70.8	1.7
CCCNC(=O)C(Sc1ccccc1)c1ccccc1 (configuration not stated)	/	/	25.2	/	/
CCOC(=O)c1c(NC(=O)CSc2nnc(-c3ccco3)o2)sc(C)c1C	20.6	0.8	3.2	48.2	0.5
c1ccc(-n2nnnc2-n2cnc3ccccc32)cc1	82.2*	0.2	5.8	43.8	0.6
CC1CCc2nn(CC(=O)Nc3c(F)cc(F)cc3Br)cc2C1 (configuration not stated)	43.1	0.6	20.3	62.2*	0.4
C/C(=C\c1ccccc1)CN1CCN(c2cccc(Cl)c2)CC1	7.5	0.9	4.6	11.8	0.9
Nn1c(SCC(=O)Nc2ccc3c(c2)OCO3)nnc1-c1cccc(Cl)c1	-16.1	1.2	2.8	12.3	0.9
O=C(NC(C(=O)c1ccccc1)N1CCCCCC1)c1ccco1 (configuration not stated)	/	/	22.9	/	/
CN(C)/C=C(\C(=O)c1ccc(Cl)cc1)c1nnnn1-c1ccc(Cl)cc1	/	/	11.8	/	/
S=C(c1cn(CCOc2ccccc2)c2ccccc12)N1CCCC1	25.3	0.7	15.1	47.5	0.5
CC1=NN(c2ccc(C)cc2C)C(=O)C1C(c1ccccc1O)C1C(=O)N(c2ccc(C)cc2C)N=C1C (configuration not stated)	/	/	10.8	/	/
CN1CCc2c(c3c(n2C)CCN(C)[C@@H]3c2cccnc2)[C@H]1c1cccnc1	7.1	0.9	22.4	2.6	1
Cc1sc2nc(SCc3nnc(-c4cccs4)o3)n(C3CCCC3)c(=O)c2c1C	26.5	0.7	12.5	82.8*	0.2
CC(C)Cn1c(-c2cc([N+](=O)[O-])ccc2Cl)nc2c1c(=O)[nH]c(=O)n2Cc1ccccc1	/	/	7.7	/	/
Nc1nc2ccc(OC(F)(F)F)cc2s1	/	/	64.2	/	/
O=C(Cn1c(O)c(/C=C2\C=Nc3ccc(Br)cc32)sc1=O)N1CCCC1	69.5*	0.3	4.0	90.7*	0.1
Cn1cc(Cl)nc1C(O)c1ccccc1 (configuration not stated)	/	/	33.1	/	/
CC(=O)N1c2c(ccc3ccccc23)C(C)CC12CCCCC2 (configuration not stated)	98.0*	0	12.8	93.3*	0.1
COc1ccc(N2C(=O)CCC2=O)cc1	-23.8	1.2	5.0	-27.4	1.3
COCCNC(=O)C1CC(=O)N(CCc2ccccc2)C1 (configuration not stated)	22.4	0.8	5.8	-13.0	1.1
CCCCn1c(=N)n(CC(O)COc2ccc(C)cc2)c2ccccc21 (configuration not stated)	52.0*	0.5	7.8	4.1	1

Screens as filed in PubChem BioAssay.
